Molecules are shown by their SMILES. Where “and” joins values, the source holds several entries; their conditions need not be identical. Identical values can stand only once. The panel holds about 83,000 compounds, 20% with a hit somewhere; the sample as a whole holds those more often.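 Negative percent growth values reflect cell death: -40 means 40% of the cells present at the start died, and -100 means all died.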 Values without a mark were called inactive. Calls of active or inactive are those of the source. How the source made its calls: active means growth percent below 10; inactive means the rest.

The assay relates to MDA-MB-468 breast. The experiment in a line: NCI-60 one-dose screen, 48 h (100 = growth as untreated, 0 = no growth, -100 = all killed). Conditions: 10 µM unless noted.
Turning to `O=C(N/N=C/C=C\c1ccccc1)C(=O)N/N=C/C=C/c1ccccc1`, the growth was 105%.
Next, `Oc1cc(Nc2ccnc3cc(Cl)ccc23)c2ncccc2c1`: 47.4%; `CCN(CC)Cc1cc(Nc2cc(C(F)(F)F)c(C#N)c3nc4ccccc4n23)ccc1O`: -0.969% (active).
Next, `COc1ccc(NC(=O)Nc2ccc(-c3ccc(OC)c(OC)c3)nc2C)cc1`: 83%; `CCOC(=O)c1nc(Nc2ccc(C(C)=O)cc2)sc1C`: 96.9%; `CC(C)NC(=O)OCc1c(COC(=O)NC(C)C)c(-c2ccc(Cl)c(Cl)c2)n2c1SCC2`: -73.9% (active).
As to `COc1ccc(COc2ccc(/C=C3/C(=O)Nc4cc(Cl)ccc43)cc2)cc1`, the growth is 93.4%.
`O=C(c1ccccc1)C(CN1CCOCC1)c1ccccc1` (stereo unspecified): the growth was -68.7% (active).
With `C=C1C(=O)O[C@H]2[C@H]1CC/C(CNS(=O)(=O)c1ccc3ccccc3c1)=C\CC[C@@]1(C)O[C@@H]21`, the growth was -54% (active).
To `CO[C@H]1CC(c2ccc[nH]2)=N[C@]12O[C@@H](C)C[C@@H]1CCCCCCCc3ccc([nH]3)[C@H]12` belongs 1.37% (active); to `CCOC(=O)c1cc(C(=O)c2ccc(OC)c(OC)c2)n2c1ccc1ccc3cccnc3c12`, 38.5%; to `COc1cc2ncnc(Oc3ccc(NC(=O)Nc4ccc(C5(C#N)CCCC5)cc4)c4ccccc34)c2cc1OC`, 38.2%.
Next, `O=C(CSc1nc2sc3c(c2c(=O)n1-c1ccccc1)CCCCC3)N/N=C/c1ccc(F)cc1`: -3.84% (active); `COc1cc(/C=C2\C(=O)ON=C2C)cc(OC)c1OC`: 107%.
As for `Cn1c([N+](=O)[O-])cnc1/C=C1\Oc2ccc(Cl)cc2C1=O`, the growth was 7.19% (active).
Next, `CC(=O)c1cc(C(=O)c2ccc3c(c2)Sc2ccccc2N3)c2cc(C)ccn12`: -3.41% (active); `COc1ccc(C(O)c2cc3c(N)c(C(=O)Nc4cccc(Cl)c4)sc3nc2C)cc1` (stereo unspecified): 22.4%; `O=C(O)c1ccc2c(c1)C(=O)c1ccccc1C2=O`: -2.97% (active).
With `Nc1nc(SCc2cccc([N+](=O)[O-])c2)c2[nH]cnc2n1`, the growth was 64.5%.
Next, `Cc1csc(/N=C(N)/N=C(\N)c2cccs2)n1`: 120%; `Nc1n[nH]c2cccc(C#Cc3cccc(NC(=O)c4cc(N5CCOCC5)cc(C(F)(F)F)c4)c3)c12`: 85.6%; `C=C(C)[C@H]1CC/C(C)=C/CC[C@]2(C)O[C@H]2CC/C(COC(C)=O)=C\C1=O`: 115%.
Turning to `COC[C@@H](C)n1c(C2CCOCC2)nc2c1C1C=C(OC)C(c3c(C)noc3C)=CC1N=C2` (stereo partly specified), the growth was 32.4%.
Next, `COC(=O)c1cc2c(n1Cc1ccccc1)-c1oncc1CCC2`: 63.5%; `C=C1C(=O)O[C@H]2[C@H]1CC/C(COC(=O)c1cc3cc(F)ccc3[nH]1)=C\CC[C@@]1(C)O[C@@H]21`: -63.2% (active).
On to `CCOC(=O)C#Cc1c(CC(=O)OCC)nnn1[C@H]1O[C@@H](CO)[C@@H]2OC(C)(C)O[C@@H]21`, for which the growth is 10.6%.
Next, `O=C(c1nc2ccccc2[nH]1)C1C(c2cccc([N+](=O)[O-])c2)C2CC3CCCCC3N2[C@@]12C(=O)Nc1cc(Cl)ccc12` (stereo partly specified): 1.53% (active).
Next, `O=C1C=C(Nc2ccccc2)c2ccccc2C1=O`: 78% and 76.9%.
Next, `O=c1c2c([nH]c3ccccc13)CCCC2`: 88.2% and 14.6%.
With `CN1CCN(CCOc2ccc(-c3cnc4c(-c5ccccc5F)cnn4c3)cc2)CC1`, the growth is 45.6%.
For the molecule `C[C@]12C[C@H](O)[C@H]3[C@@H](CCC4=CC(=O)CC[C@@]43C)[C@@H]1CC[C@@H]2C(=O)CO`, the growth is 84.4%.
To `COc1ccc(NC(=O)[C@H](C)N)cc1C(=O)Nc1cccc(-c2cc(=O)c3c(OC)c(OC)c(OC)cc3o2)c1` belongs 58.5%; to `Cc1cc(Cc2cc(C)c(N)cc2N)c(N)cc1N`, 95.4%.
On to `Cn1cnc([N+](=O)[O-])c1S(=O)(=O)Oc1cccc2ccccc12`, for which the growth is 58.9%.
Regarding `C=C(CNCCc1ccc(O)cc1)[C@@H]1CC[C@]2(COC3CCCCO3)CC[C@]3(C)[C@H](CC[C@@H]4[C@@]5(C)CCC(N)C(C)(C)[C@@H]5CC[C@]43C)[C@@H]12` (stereo partly specified), the growth is -85.6% (active).
To `O=C(CCc1nnc2sc(OCc3ccccc3)nn12)c1nc2ccc([N+](=O)[O-])cc2[nH]1` belongs 109%.

Values taken from PubChem BioAssay (NCI).
